# Data taken from PubChem BioAssay (NCATS).
# Values joined by “and” are separate entries in the source; they are usually repeats but may differ in a detail not shown here. Identical values can stand only once. Inconclusive results are not listed. Some compounds were tested as several samples or in several runs, with calls that do not always agree. Unmarked numbers belong to inactive results. Active and inactive are the calls of the source. Calls come from the whole dose curve; as a rule, active = well fitted inhibition curve with a large enough effect; inconclusive = small, poorly fitted or top-dose-only effect; inactive = flat fitted curve, though single readings scatter.
# Test system: HaCat
# Assay: Cytotoxic Profiling of Annotated Libraries Using Quantitative High-Throughput Screening (AID 1296008); note: nearly all actives have a fitted effect of over 60% in size
# Conditions: Five cell lines viability, CellTiter-Glo ATP luminescence, 48-72 h; max response: active compounds read low
# How it was run: (§1)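 Cytotoxicity was measured as CellTiter-Glo ATP luminescence, read after 10 min at room temperature. Compound treatment of the cells lasted 48 or 72 hr at 37 degrees Celsius in a qHTS format.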
# % is set by controls: 0 for no effect and ±100 for the full control effect; potency is the fitted concentration of half-maximal effect.
SMILES,Potency,outcome,max response
CCN1CCN(CC(=O)Nc2ccc(-c3cccc4c(=O)cc(N5CCOCC5)oc34)c3sc4ccccc4c23)CC1,0.935 µM (active),–,–
Nc1cccc(-c2cc3c(Oc4cccc(O)c4)ncnc3[nH]2)c1,2.96 µM (active),–,–
COC(=O)C[C@](O)(CCCC(C)(C)O)C(=O)O[C@@H]1C(OC)=C[C@]23CCCN2CCc2cc4c(cc2[C@H]13)OCO4,–,inactive,–
CC(C)C[C@H](NC(=O)CNC(=O)c1cc(Cl)ccc1Cl)B(O)O,3.72 µM (active),–,–
Cc1cnc(Nc2ccc(F)cc2Cl)nc1-c1c[nH]c(C(=O)N[C@H](CO)c2cccc(Cl)c2)c1,–,–,-129%
CN1CCN(c2cc(C(=O)Nc3ccc4c(c3)-c3c(c(C(N)=O)nn3-c3ccc(F)cc3)CC4)c(Cl)cn2)CC1,–,inactive,–
O=C(Nc1ncc(-c2cc(C(F)F)nn2-c2c(Cl)cccc2Cl)s1)C1CC1,–,–,-7.36% and -20.3%
Cc1ccc(S(=O)(=O)Nc2cc(Cl)ccc2C(=O)Nc2nc(-c3ccccc3)cs2)cc1,–,inactive,–
CN[C@H]1CCc2cc(OC)c(OC)c(OC)c2-c2ccc(OC)c(=O)cc21,–,–,-10.1%
COc1cc(C)c(Sc2cnc(NC(=O)c3ccc(CNC(C)C(C)C)cc3)s2)cc1C(=O)N1CCN(C(C)=O)CC1 (configuration not stated),5.9 µM (active),–,–
C[C@@H]1CN(CC(=O)Nc2ccc3c(c2)Cc2cccc(-c4cc(=O)cc(N5CCOCC5)o4)c2S3)C[C@H](C)O1,–,inactive,–
CN1CCC(CNc2ccc3ncc(-c4cccc(OC(F)(F)F)c4)n3n2)CC1,13.2 µM (active) and 16.4 µM (active),–,–
CCC1=C[C@@H]2CN(C1)Cc1c([nH]c3ccccc13)[C@@](C(=O)OC)(c1cc3c(cc1OC)N(C)[C@@H]1[C@@](O)(C(=O)OC)[C@H](OC(C)=O)[C@]4(CC)C=CCN5CC[C@]31[C@@H]54)C2,–,–,-8.6%
COC(=O)[C@]12CCC(C)(C)C[C@@H]1[C@@H]1C(=O)C=C3[C@@]4(C)C=C(C#N)C(=O)C(C)(C)[C@@H]4CC[C@@]3(C)[C@]1(C)CC2,4.18 µM (active),–,–
Cc1ccc(-c2ncn(-c3ccc(Nc4nccc(-c5cccc(N6CCOCC6)c5)n4)cc3)n2)cn1,0.418 µM (active),–,–
N#CCNC(=O)c1ccc(-c2ccnc(Nc3ccc(N4CCOCC4)cc3)n2)cc1,13 µM (active),–,-43.7%
CC(C)c1cc(-c2n[nH]c(=O)n2-c2ccc3c(ccn3C)c2)c(O)cc1O,0.0651 µM (active),–,–
Cc1c(CN2CCN(S(C)(=O)=O)CC2)sc2c(N3CCOCC3)nc(-c3cnc(N)nc3)nc12,0.0418 µM (active),–,–
Cc1cc(N2CCOCC2)cc2[nH]c(-c3c(NC[C@@H](O)c4cccc(Cl)c4)cc[nH]c3=O)nc12,4.18 µM (active) and 5.8 µM (active),–,–
OCc1ccc(-c2ccc(-c3ccc(CO)s3)o2)s1,–,inactive,4.62%
Cc1nc2cnc3ccc(C#Cc4cccnc4)cc3c2n1-c1ccc(C(C)(C)C#N)cc1,1.18 µM (active),–,–
Cc1cccc(C=NNc2cc(N3CCOCC3)nc(OCCc3ccccn3)n2)c1,–,–,-6.14%
CN(C)CCCN=c1c2ccccc2n(C)c2[nH]c(=O)n(C)c(=O)c12,18.7 µM (active),–,–

# Test system: KB-3-1
# Assay: as above
# Conditions: Five cell lines viability, CellTiter-Glo ATP luminescence, 48-72 h; max response: active compounds read low
# How it was run: as §1
SMILES,Potency,max response,outcome
COc1cc(C(=O)N2CCC(N3CCN(C)CC3)CC2)ccc1Nc1ncc2c(n1)N(C)c1ccccc1C(=O)N2C,14.8 µM (active) and 16.4 µM (active),–,–
NC(=O)c1cccc2cn(-c3ccc([C@@H]4CCCNC4)cc3)nc12,–,-3.07% and -13.7%,–
Nc1ccc(C(=O)c2cc3c(ccc4ccccc43)[nH]2)cc1,4.18 µM (active),–,–
C[C@@]12O[C@@H](C[C@]1(O)CO)n1c3ccccc3c3c4c(c5c6ccccc6n2c5c31)CNC4=O,0.372 µM (active),–,–
O=C(Nc1ncc(-c2cc(C(F)F)nn2-c2c(Cl)cccc2Cl)s1)C1CC1,590 nM (active) and 820 nM (active),–,–
Cc1ccc(S(=O)(=O)Nc2cc(Cl)ccc2C(=O)Nc2nc(-c3ccccc3)cs2)cc1,–,-7.08%,–
CN[C@H]1CCc2cc(OC)c(OC)c(OC)c2-c2ccc(OC)c(=O)cc21,3.7 nM (active) and 46.1 nM (active),–,–
C[C@@H]1CN(CC(=O)Nc2ccc3c(c2)Cc2cccc(-c4cc(=O)cc(N5CCOCC5)o4)c2S3)C[C@H](C)O1,–,-19.5%,–
c1cc(-c2cnn3cc(-c4ccc(OCCN5CCCCC5)cc4)cnc23)ccn1,3.72 µM (active),–,–
COc1c(OCCCN2CCOCC2)ccc2c3n(c(=NC(=O)c4cnc(N)nc4)nc12)CCN3,0.0944 µM (active),–,–
O=c1[nH]c(=O)n(C2CCCO2)cc1F (configuration not stated),–,–,inactive
CN1CCC(CNc2ccc3ncc(-c4cccc(OC(F)(F)F)c4)n3n2)CC1,20.9 µM (active),–,–
CCC1=C[C@@H]2CN(C1)Cc1c([nH]c3ccccc13)[C@@](C(=O)OC)(c1cc3c(cc1OC)N(C)[C@@H]1[C@@](O)(C(=O)OC)[C@H](OC(C)=O)[C@]4(CC)C=CCN5CC[C@]31[C@@H]54)C2,0.0166 µM (active),–,–
CC(C)=CCCC(C)=CCCC(C)=CCSc1ccccc1C(=O)O,4.69 µM (active),–,–
CCN(CC)CCCCNc1ncc2cc(-c3cc(OC)cc(OC)c3)c(NC(=O)NC(C)(C)C)nc2n1,–,-22.2%,–
COC(=O)[C@]12CCC(C)(C)C[C@@H]1[C@@H]1C(=O)C=C3[C@@]4(C)C=C(C#N)C(=O)C(C)(C)[C@@H]4CC[C@@]3(C)[C@]1(C)CC2,1.18 µM (active),–,–
Cc1ccc(-c2ncn(-c3ccc(Nc4nccc(-c5cccc(N6CCOCC6)c5)n4)cc3)n2)cn1,0.209 µM (active),–,–
N#CCNC(=O)c1ccc(-c2ccnc(Nc3ccc(N4CCOCC4)cc3)n2)cc1,11.8 µM (active) and 18.4 µM (active),–,–
O=C(O)c1ccc2c(c1)nc(Nc1cccc(Cl)c1)c1ccncc12,20.6 µM (active),6.46%,–
Cc1c(CN2CCN(S(C)(=O)=O)CC2)sc2c(N3CCOCC3)nc(-c3cnc(N)nc3)nc12,0.0833 µM (active),–,–
Cc1cc(N2CCOCC2)cc2[nH]c(-c3c(NC[C@@H](O)c4cccc(Cl)c4)cc[nH]c3=O)nc12,14.8 µM (active),–,–
OCc1ccc(-c2ccc(-c3ccc(CO)s3)o2)s1,2.82 µM (active),-70.8%,–
Cc1nc2cnc3ccc(C#Cc4cccnc4)cc3c2n1-c1ccc(C(C)(C)C#N)cc1,0.0935 µM (active),–,–
COc1cccc2c(NCc3ccccc3)nc(-n3c(N)nc4ccccc43)nc12,–,-11.5%,–
Cc1cc(C(=O)N2CCN(c3cccc(Cl)c3)CC2)n(-c2ccccc2)n1,833 nM (active) and 1.64 µM (active),–,–
